# Data taken from the supplement of paper PMC13380429.
# Values without a mark were called inactive.
# Test system: Vero E6 infected with SARS-CoV-2
# Assay: inhibition of SARS-CoV-2 cytopathic effect; higher = more antiviral protection, active = above 15
# Conditions: 48 h
Compound,inhibition of SARS-CoV-2 cytopathic effect (1 nM) [%],inhibition of SARS-CoV-2 cytopathic effect (8.33 nM) [%],inhibition of SARS-CoV-2 cytopathic effect (100 nM) [%],inhibition of SARS-CoV-2 cytopathic effect (833.33 nM) [%],inhibition of SARS-CoV-2 cytopathic effect (10000 nM)
CC(OC(=O)NCC1(CC(=O)O)CCCCC1)OC(=O)C(C)C (stereo not given) [gabapentin-enacarbil],-7.45,-8.92,-4.27,-4.9,-8.44%
O=C(NC[C@H](O)CO)c1ccncc1Nc1ccc(I)cc1F,-1.62,-4.02,-9.84,-13.5,-14.7%
C/C(=N\NC(=S)N1CCC1)c1ccccn1,0.2,0.91,2.65,-1.1,20.1% (active)
O=C(Nc1ccc(Cl)nc1)c1ccc(Cl)cc1,0.45,1.94,2.79,0.19,0.84%
Cc1ccc(CNc2ncnc3ccc(-c4ccc(CO)o4)cc23)o1,-1.31,0.26,0.15,-0.45,1.88%
COC(=O)N[C@H](C(=O)N1CCC[C@H]1c1nc(-c2ccc3c(c2)O[C@@H](c2ccccc2)n2c-3cc3cc(-c4c[nH]c([C@@H]5CCCN5C(=O)[C@@H](NC(=O)OC)C(C)C)n4)ccc32)c[nH]1)C(C)C [elbasvir],1.03,1.52,0.09,-1.19,-4.27%
Cc1ccc2c(Br)cc(Br)c(OC(=O)c3ccccc3)c2n1 [broxaldine],0.35,0.53,4.07,5.01,11.5%
COc1ccccc1N1CCN(CCN(C(=O)C2CCCCC2)c2ccccn2)CC1,-3.64,-4.61,-0.56,3.47,-0.29%
Cc1onc(O)c1C[C@@H](N)C(=O)O (racemic),0.825,1.39,2.15,2.51,1.4%
CC(=O)c1c(O)cc(C)oc1=O [dehydroacetic-acid],2.87,3.44,2.94,2.97,3.07%
CN1CCN(c2ccc(/C=C(\C#N)c3ccccc3Br)cc2)CC1,2.51,-1.94,-3.13,-2.26,-2.17%
CCCC(=O)O[C@]1(C(=O)COC(C)=O)CC[C@H]2[C@@H]3C[C@H](F)C4=CC(=O)C=C[C@]4(C)[C@@]3(F)[C@@H](O)C[C@@]21C [difluprednate],1.05,1.55,1.52,1.03,6.96%
Cc1ccc(Oc2ccccc2-c2csc(N=C3NCCCN3)n2)c(C)c1 [abafungin],2.5,1.5,1.28,-1.03,-6.36%
O=C(NOCC(O)CO)c1cc(Br)c(F)c(F)c1Nc1ccc(I)cc1F (stereo not given),-0.27,-0.08,-8.55,-10,-12.5%
Nc1ncnc2c1ncn2[C@@H]1O[C@H](COP(=O)(O)OP(=O)(O)OP(=O)(O)O)[C@@H](O)[C@H]1O,-0.89,-1.33,-0.6,2.57,2.48%
Cc1ccc(/C=C2\CNC/C(=C\c3ccc(C)cc3)C2=O)cc1,-3.15,-1.97,-0.54,-0.34,0.13%
C[C@@H]1COCCN1c1cc(=O)n2c(n1)N(Cc1cncc(Cl)c1)[C@H](C(F)(F)F)CC2,-2.96,2.22,-0.24,7.24,44.4% (active)
Cc1cc(-c2ccccc2)nnc1NCCN1CCOCC1 [minaprine],0.27,0.75,-0.02,1.16,1.01%
O=C(O[C@@H]1Cc2c(O)cc(O)cc2O[C@@H]1c1ccc(O)c(O)c1)c1cc(O)c(O)c(O)c1 [epicatechin-gallate-(-)],-1.08,3.11,5.77,3.37,-0.51%
N[C@@H](CCNCc1ccc(Cl)cc1)C(=O)N1CCCCC1,0.82,-0.55,-2.08,-1.49,-1.28%

Compound,inhibition of SARS-CoV-2 cytopathic effect (1 nM) [%],inhibition of SARS-CoV-2 cytopathic effect (8.33 nM) [%],inhibition of SARS-CoV-2 cytopathic effect (100 nM) [%],inhibition of SARS-CoV-2 cytopathic effect (833.33 nM) [%],inhibition of SARS-CoV-2 cytopathic effect (10000 nM)
CC(C)CCN1c2nc(Nc3cc(F)c(O)c(F)c3)ncc2N(C)C(=O)[C@@H]1C,-1.15,-2.75,-6.09,-0.02,8.71%
Clc1ccc(Cn2c(CN3CCCC3)nc3ccccc32)cc1 [clemizole],-3.82,-2.64,-3.58,-3.06,-6.74%
c1ccc2c(CCNc3ccc(Nc4ccncc4)cc3)c[nH]c2c1 [serdemetan],-2.3,-1.01,-2.55,-0.64,22.1% (active)
CCC(C)(C)C(=O)O[C@H]1C[C@@H](C)C=C2C=C[C@H](C)[C@H](CC[C@@H]3C[C@@H](O)CC(=O)O3)[C@H]21 [simvastatin],-3.26,0.13,-0.41,-0.83,5.01%
CC(C)NC[C@@H](O)COc1ccc(CC(N)=O)cc1 (racemic) [atenolol-(+/-)],-2.25,0.225,0.74,0.24,-0.8%
COC(=O)[C@H](NC(=O)c1cc(-c2ccccc2)nc2ccccc12)c1ccccc1,2.67,2.5,0.38,0.39,1.12%
CC(C)(Sc1ccc(CCN(CCCCC2CCCCC2)C(=O)NC2CCCCC2)cc1)C(=O)O,-11.4,-10,-5.76,-3.65,-8.5%
O=c1[nH]c2ccccc2c(=O)n1CCCN1CCN(c2ccccc2)CC1 [pelanserin],0.03,1.75,-0.08,1.18,0.03%
COc1ccc(CCC(=O)c2c(O)cc(O[C@@H]3O[C@H](CO)[C@@H](O)[C@H](O)[C@H]3O[C@@H]3O[C@@H](C)[C@H](O)[C@@H](O)[C@H]3O)cc2O)cc1O [Neohesperidin dihydrochalcone (Nhdc)],-1.62,-3.36,-1.21,0.9,-1.64%
CCOP(=S)(OCC)Oc1ccc2c(C)c(Cl)c(=O)oc2c1 [coumophos],-3.33,0.82,0.18,-2.21,-0.05%
COc1cc(/C=C2\CCC/C(=C\c3ccc(O)c(OC)c3)C2=O)ccc1O [cyclovalone],-0.89,0.77,2.28,6.64,29.5% (active)
O=C1c2cccc(O)c2C(=O)c2c(O)cccc21 [dantron],-2.75,-3.39,-1.6,-0.79,0.11%
CCCCCCCCCCCCCCSCC(=O)O [tetradecylthioacetic-acid],0.56,0.01,-2.65,-4.9,1.48%
C[C@]12CC[C@H]3[C@@H](CCC4=CC(=O)CC[C@@H]43)[C@@H]1CC[C@@H]2O [Nandrolone],-1.64,-1.9,-1.06,1.95,-0.94%
COc1cccc([C@@H](C)NCCCc2ccccc2Cl)c1 [tecalcet],1.64,1.12,3.52,-0.64,-3.1%
C[N+](C)(C)CC[N+]1(C)Cc2c(Cl)c(Cl)c(Cl)c(Cl)c2C1 [chlorisondamine-diiodide],0.2,-3.86,-0.88,1.41,-1.63%
O=C[C@H](O)[C@@H](O)[C@H](O)CO [xylose],2.36,1.7,-0.84,-1.64,-4.41%
C=C1/C(=C\C=C2/CCC[C@]3(C)[C@@H]([C@H](C)CCCC(O)(C(F)(F)F)C(F)(F)F)CC[C@@H]23)C[C@@H](O)C[C@@H]1O [falecalcitriol],-0.53,0.41,-1.28,0.88,-2.37%
"CCn1c(O)nnc1-c1ccc(Cl)cc1 [5-(4chlorophenyl)-4-ethyl-2,4-dihydro-3H-1,2,4-triazol-3-one]",-1.14,-2.31,-1.83,0.79,0.03%
